# Test results published in article PMC7819943, “Rice protein-binding microarrays: a tool to detect cis-acting elements near promoter regions in rice”.
# The full ranking holds about 35,000 sequences; the median of “fluorescence intensity (a.u.)” is about 10,000, and the highest 2% start at about 52,000. The sample holds the highest values, similar sequences and a random draw of the others, so the mix is not that of the screen.
# Target: T1, OsWOX13 (Oryza sativa, UniProt Q5QMM3 1-267)
# T1 sequence: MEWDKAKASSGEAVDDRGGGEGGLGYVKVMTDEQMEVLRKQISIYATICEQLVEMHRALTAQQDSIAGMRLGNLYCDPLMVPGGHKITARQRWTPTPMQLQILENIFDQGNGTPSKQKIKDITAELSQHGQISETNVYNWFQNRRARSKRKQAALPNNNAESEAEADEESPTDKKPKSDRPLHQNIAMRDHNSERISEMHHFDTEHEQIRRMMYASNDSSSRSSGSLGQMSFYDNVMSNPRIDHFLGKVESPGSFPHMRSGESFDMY
# Assay: protein-binding microarray (RPBM); PBS, 2% BSA, 51.3 ng/ul salmon testes DNA, 50 uM zinc acetate, 200 nM TF, 25 C, 1 h; high values mean tight binding
# Details: protein: recombinant; tags: N-terminal polyhistidine and DsRed monomer fusion (pET32a); label: CyDye5-dUTP incorporated in the synthesized complementary strand; 3' TTTTT single-stranded linker to array surface; dsDNA, one strand shown
# Summary of the method: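 Binding signal here means per-feature fluorescence intensity in arbitrary units. The values were read on an Axon 4000B scanner after a custom Agilent array, double-stranded by primer extension with Cy5-dUTP, was incubated with 200 nM protein at 25 °C for 1 h in PBS with 2% BSA, salmon testes DNA and 50 µM zinc acetate, then washed. The proteins were transcription factors with an N-terminal polyhistidine tag and DsRed, expressed in E. coli BL21-CodonPlus and purified on Ni–NTA.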
row,Sequence,binding signal
1,AGTGATGGCATTGACTGACTTGGGGAAGGAAACAATCGAGCGGAGTCACCTAGTGCAG,16000 fluorescence intensity (a.u.)
2,CCCTCGCCTGGGCCGATCCCCATACATCCCGCGAGCGCGACGGAGTCACCTAGTGCAG,3440 fluorescence intensity (a.u.)
3,AGTATAATGACTGTTAGATCTCCATAAAACTGGCCACAAACGGAGTCACCTAGTGCAG,3510 fluorescence intensity (a.u.)
4,GATTTAATGGATCACCTGCTATTACAGATTCCTTCAGTTGCGGAGTCACCTAGTGCAG,4210 fluorescence intensity (a.u.)
5,TGTTACATATAATGAAATTAATTTGGTATTGTAGATGTTGCGGAGTCACCTAGTGCAG,13600 fluorescence intensity (a.u.)
6,TTTACTCATGATTACGCTAATTATTCCACTCAATTCTCACCGGAGTCACCTAGTGCAG,26100 fluorescence intensity (a.u.)
7,TTGTATAAATTGCTATTAGATTGGCTATATATGAATTAGACGGAGTCACCTAGTGCAG,37500 fluorescence intensity (a.u.)
8,CCCTCCAATCAAATTAACCTCCATATCTCTAGCAATCTGCCGGAGTCACCTAGTGCAG,29800 fluorescence intensity (a.u.)
9,ACTAAAATTTGATAAAATTTATTTTGCCTATAATATAAACCGGAGTCACCTAGTGCAG,6120 fluorescence intensity (a.u.)
10,AATTGACGTAATTTCAGGTCGTATTTGTGGTGCAACAACCCGGAGTCACCTAGTGCAG,16600 fluorescence intensity (a.u.)
11,GGTTTAAATTTTAAAAGTTTGATCAAATATTATCCTAAACCGGAGTCACCTAGTGCAG,4900 fluorescence intensity (a.u.)
12,GCCTGCATTCATTTCCCTAATCAATCGGCTCGGATAATGTCGGAGTCACCTAGTGCAG,4450 fluorescence intensity (a.u.)
13,TAATTGATTAATTAATAATACTCCAGCTGCAGCAACGGCACGGAGTCACCTAGTGCAG,47300 fluorescence intensity (a.u.)
14,TTACATGATTATGTTAATTACTACACAATTATAGGGCCTACGGAGTCACCTAGTGCAG,42500 fluorescence intensity (a.u.)
15,ACATGACTAATCTTATTGACTTAAGAGCTGATTAGGATACCGGAGTCACCTAGTGCAG,20200 fluorescence intensity (a.u.)
16,TTTGGATTGGCCAGAACAAGATATACTTTCGAATCTTTTGCGGAGTCACCTAGTGCAG,11300 fluorescence intensity (a.u.)
17,TCGAGATGGATAATTAGATTGATTGATTGGCCGATAGCCCCGGAGTCACCTAGTGCAG,65100 fluorescence intensity (a.u.)
18,GTTGATTTGTGTTTTGACTTTTGAAAAGACTACTGTTACTCGGAGTCACCTAGTGCAG,27500 fluorescence intensity (a.u.)
19,AATTAATTTAGCCCCTAATTAATTAGCAGCCAATCAACGGCGGAGTCACCTAGTGCAG,54000 fluorescence intensity (a.u.)
20,ATAGCTATATCAATCTAGAATTGGATTAGATATATCTCGACGGAGTCACCTAGTGCAG,6040 fluorescence intensity (a.u.)
21,GTGCTAATATAATTTAAATAACTAGTTTGACGGACAAATCCGGAGTCACCTAGTGCAG,10800 fluorescence intensity (a.u.)
22,ATGGACTATTAAATTGACTATAAATGATTTGGAGCTAGTACGGAGTCACCTAGTGCAG,22200 fluorescence intensity (a.u.)
23,TGTATGTGTGTACTCGTAATTAGTGAGAATTTAAATTCATCGGAGTCACCTAGTGCAG,3820 fluorescence intensity (a.u.)
24,TTGTAATTACATAAATTATACGAATTGTAAAGATTTGGCACGGAGTCACCTAGTGCAG,54600 fluorescence intensity (a.u.)
25,TCCACTTGGGTGATTAGAATCTGTCTTCCCTGTTTTAAGCCGGAGTCACCTAGTGCAG,7670 fluorescence intensity (a.u.)
26,TGGGATAATTAACTCGTAATGATCCCCAAATGCGTGCGTACGGAGTCACCTAGTGCAG,28300 fluorescence intensity (a.u.)
27,CCCATGTAGATTGGGCCTGCTTAGTGAAGTCTCACGTAGCCGGAGTCACCTAGTGCAG,5240 fluorescence intensity (a.u.)

row,Sequence,binding signal
1,TTATATTGATTTTCGTATGATTTTGGACACATAAGTACCTCGGAGTCACCTAGTGCAG,38200 fluorescence intensity (a.u.)
2,CCGAATTTCTATTATTTCTTAATTGTATTTCTATATGGACCGGAGTCACCTAGTGCAG,7410 fluorescence intensity (a.u.)
3,GTTATCATGATTTATATTCCCAAGGTTTGACTTAAACATTCGGAGTCACCTAGTGCAG,11400 fluorescence intensity (a.u.)
4,GTCATAATTTGAAATTCAAATTTAAACTATTCAAACAAAGCGGAGTCACCTAGTGCAG,23300 fluorescence intensity (a.u.)
5,TGTAATTTAATTTTGCCTCCACATTTCCTGACTTTGGCCACGGAGTCACCTAGTGCAG,45700 fluorescence intensity (a.u.)
6,GTGTAATTTTGTTAGGAAATTTGGGTTTGAATCAGTGGAACGGAGTCACCTAGTGCAG,12500 fluorescence intensity (a.u.)
7,TCCAACGGTGCCGCTTAATTAGTGATTAATTATCCTAATTCGGAGTCACCTAGTGCAG,16400 fluorescence intensity (a.u.)
8,TTAATTTACCGGATTCAATATTCCATATTTAGAAGTCACCCGGAGTCACCTAGTGCAG,3350 fluorescence intensity (a.u.)
9,TTTTAGATTGGGTTATTTATAAGGCTAAGTTTTAATTTAACGGAGTCACCTAGTGCAG,4150 fluorescence intensity (a.u.)
10,TCCTGATTGTTCACAATTGTGCTAGTTCAAACAAGGCAAACGGAGTCACCTAGTGCAG,24800 fluorescence intensity (a.u.)
11,TGAAGATTGATGAGATGGACGGTACCATTGCCGATGCTGTCGGAGTCACCTAGTGCAG,56700 fluorescence intensity (a.u.)
12,AGTGACCTCAATTGATCATTCCCTCATCCTTTAGTCAAGCCGGAGTCACCTAGTGCAG,3990 fluorescence intensity (a.u.)
13,CAAATGAGCTAATACTTAATTAATAATGCGCTAATGGATCCGGAGTCACCTAGTGCAG,4340 fluorescence intensity (a.u.)
14,TATAAATTTAGTTAAATATATATAAAGAAGTTTGACTTATCGGAGTCACCTAGTGCAG,9160 fluorescence intensity (a.u.)
15,AATAATCATACTAATTATATAAGTATATACTAAATATTATCGGAGTCACCTAGTGCAG,7370 fluorescence intensity (a.u.)
16,GGTATTACTGACTGGATTACCATGTGTGCGTCACATCGGACGGAGTCACCTAGTGCAG,6490 fluorescence intensity (a.u.)
17,GGCAAATTAACCAAGTTAGCTGCAGCTGCAGCTGGGATGGCGGAGTCACCTAGTGCAG,9780 fluorescence intensity (a.u.)
18,GGCAATCAATCAACCAATCACCAGCTTACAATTCGGCCACCGGAGTCACCTAGTGCAG,59300 fluorescence intensity (a.u.)
19,TATATAATTTATTTAATTGGATTTACCAGTTTAAGGGGTTCGGAGTCACCTAGTGCAG,54300 fluorescence intensity (a.u.)
20,GGTAAATTGCAATACTCCGGATGTTCAGAGACAATAAGAGCGGAGTCACCTAGTGCAG,13900 fluorescence intensity (a.u.)
21,GTATGTTATTATATCAATTAGATTTATGCTAGCACTGTCGCGGAGTCACCTAGTGCAG,15200 fluorescence intensity (a.u.)
22,ATGCGATTGACTAATTAATTGACTGGGCTTTGGCATTGGGCGGAGTCACCTAGTGCAG,65500 fluorescence intensity (a.u.)
23,ATCGGAGACTGACTGAGTGAAGGTTGGTTGGTTCACACTTCGGAGTCACCTAGTGCAG,4540 fluorescence intensity (a.u.)
24,ATTAGATTGACTATAGATGAATTGAAGACAGTAGTGGGCTCGGAGTCACCTAGTGCAG,49500 fluorescence intensity (a.u.)
25,GTCATCAATGATTCAGTGTTAACTACTCCATTTCTAGAAACGGAGTCACCTAGTGCAG,3880 fluorescence intensity (a.u.)
26,AAACTAAATTTAGACAGGAGTTCAGGTGATGAGTCAATGGCGGAGTCACCTAGTGCAG,36800 fluorescence intensity (a.u.)
27,ACTAATGATGGATTAATTAGGCTTAATATATTCATCTCGCCGGAGTCACCTAGTGCAG,58100 fluorescence intensity (a.u.)
